These results are taken from PubChem BioAssay (NCI).

What all share (assay): NCI-60 one-dose screen, 48 h (100 = growth as untreated, 0 = no growth, -100 = all killed)
Settings in all cases: 10 µM unless noted

For test [1], the system named is DU-145 prostate.
Test [2] relates to K-562 leukemia.
The test system of test [3] is MALME-3M melanoma.
The subject of test [4] is MDA-MB-231 breast.
In test [5] the test system is RXF 393 renal.
Test [6] deals with SF-268 CNS.
The subject of test [7] is SF-295 CNS.
Test [8] relates to UACC-257 melanoma.
Test [9] concerns M14 melanoma.

The panel holds about 83,000 compounds, 20% with a hit somewhere; the sample as a whole holds those more often.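 A percent growth of 40 corresponds to 60% growth inhibition; 0 means no net growth; -100 means all cells died. Active threshold: below 10.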 Unmarked numbers belong to inactive results. Active and inactive are the calls of the source.

Consider `COC(=O)[C@@H]1CC[C@]2(C)[C@H](CC[C@@H]3O[C@@]32C)[C@@]1(C)CC(=O)c1ccoc1`, for which the growth in [1] was 112%; in test [2] it was 100%; in test [3], 97.7%; in [4], 88.3%; in [5], 111%; in [6] it was 103%. For the same compound, the figures for the growth in [7], in [8] and in [9] were 104%, 88.4% and 108%, respectively.
As for `COc1cc(C2CC(=O)Nc3c2cnn3Cc2ccco2)cc2c1OCCO2` (stereo unspecified), the growth in test [1] was 104%; in test [2] it was 29.6%; in test [3], 102%; in test [4] it was 101%; in [5], 62.4%; in test [6], 82.5%. Also, the growth in test [7] was 62%; in test [8] it was 82.2%; in [9] it was 70.5%.
For `Cc1ccc(Nc2nc(N)nc(Nc3ccc4ccccc4c3)n2)cc1`, the growth in test [1] was 58.5%; in test [2], 20.2%; in test [3], 83.9%; in test [4], 47.9%; in test [5] it was 27.3%; in [6], 46.3%. For the same compound, the growth in [7] is 53.3%; in test [8] it was 54.3%; in test [9], 44%.
For `O=C(O)c1c([N+](=O)[O-])cnc2ccccc12`, the growth is 116% in test [1]; 112% in test [2]; 88.4% in test [3]; 107% in test [4]; 110% in test [5]; 104% in [6]. Moreover, the growth in test [7] was 102%; in test [8] it was 97.1%; in test [9] it was 93.5%.
Take `O=C(NCc1cccc(C(F)(F)F)c1)[C@H](CCC(=O)N1CCN(C2CCCCC2)CC1)N1C(=O)[C@@H](N2C(=O)OC[C@@H]2c2ccccc2)[C@H]1/C(Cl)=C/c1ccccc1`: the growth was 60.7% in test [1]; 31.5% in test [2]; 47.8% in test [3]; 33.1% in test [4]; 52.2% in test [5]; 31% in test [6]. Further, the growth was 46.5% in test [7], 24.9% in [8] and 37.9% in [9].
Turning to `CCCCCCCCSC1=CC(=O)C(OC)=C(OC)C1=O`, the growth is 68.5% in [1]; 3.59% (active) in [2]; -53.4% (active) in test [3]; 24.2% in test [4]; -69.7% (active) in test [5]; 43.6% in test [6]. The growth in test [7] is 74.1%; in test [8] it was -35.3% (active); in test [9], 26.6%.
On to `O=C1c2cccnc2C(=O)c2c1c(C(=O)OCCN1CCOCC1)c1ccccn21`, for which the growth in [1] was -20.3% (active); in test [2] it was -16% (active); in test [3], -64.8% (active); in test [4] it was 9.01% (active); in test [5] it was 10.7%; in test [6], 13%. Besides, the growth in [7] is -47% (active); in test [8] it was -47% (active); in test [9], -58.7% (active).
With `Cn1c(=O)c2c(ncn2CC[N+](C)(C)C)n(C)c1=O`, the growth in test [1] is 104%; in test [2] it was 92.1%; in test [3], 105%; in test [4] it was 104%; in test [5], 111%; in [6] it was 98.6%. Further, the growth in [7] was 103%; in test [8] it was 94.4%; in test [9] it was 103%.
For the compound `C=C1CC[C@@H]2[C@](C)(COC(C)=O)[C@H](OC(C)=O)CC[C@@]2(C)[C@@H]1CC(Nc1ccc(S(=O)(=O)Nc2nc(C)cc(C)n2)cc1)C1=CCOC1=O` (stereo partly specified), the growth in [1] was 82.3%; in test [2], 19.1%; in test [3], 96.3%; in [4], 107%; in test [5], 85.1%; in [6], 93.3%. Moreover, the growth in [7] is 97%; in test [8], 67.9%; in test [9], 63.8%.
Consider `Cc1ccccc1CCO`, for which the growth was 111% in test [1]; 114% in test [2]; 92.5% in test [3]; 110% in [4]; 104% in [5]; 101% in test [6]. Moreover, the growth was 99.6% in [7], 89.4% in test [8] and 98.3% in test [9].
As to `COc1ccc(CN(c2ccc(C)cc2)C2OC(=O)c3ccccc32)cc1OC` (stereo unspecified), the growth in [1] is 115%; in [2] it was 99.6%; in [3] it was 104%; in [4] it was 117%; in test [5], 104%; in test [6], 113%. In addition, the growth in test [7] was 100%; in test [8], 95%; in test [9], 110%.
`CCCC(=O)Oc1ccc(/C(=C(/CC)Cc2ccccc2)c2ccc(OCCN3CCCC3)cc2)cc1`: the growth in test [1] was 87%; in test [2], 2.42% (active); in test [3], 91.4%; in test [4] it was 78.2%; in [5], 68.2%; in test [6], 67.4%. Moreover, the figures for the growth in test [7], in test [8] and in test [9] were 100%, 87.6% and 63.9%, respectively.
With `CC(=O)C1=C(O)C=C2Oc3c(C(=O)/C=C/c4cc(C(F)(F)F)cc(C(F)(F)F)c4)c(O)c(C)c(O)c3[C@]2(C)C1=O`, the growth in test [1] was -71.4% (active); in test [2], -20.7% (active); in test [3], -65.6% (active); in [4], -38.8% (active); in [5] it was -48.6% (active); in test [6] it was -18.1% (active). The growth is -17.4% (active) in test [7], -51.4% (active) in test [8] and -59.1% (active) in test [9].
`CC/C=C\C[C@H](O)C/C=C1/C(=O)C=C[C@@H]1C/C=C\CCCC(=O)OC(C)C`: the growth in test [1] was 11.5%; in [2], -7.12% (active); in [3] it was -56.2% (active); in test [4], 7.13% (active); in test [5], -82.7% (active); in test [6], 12.9%. Further, the growth was -24.7% (active) in test [7], -51% (active) in test [8] and -31.3% (active) in [9].
Regarding `COc1cc(OC)c(/C=C/C(=O)c2c(OC)cc(OC)cc2OC)c(OC)c1`, the growth in test [1] is 25.1%; in test [2], 8.98% (active); in test [3], 60.6%; in test [4] it was 39.1%; in [5], -14.7% (active); in test [6] it was 22.1%. The results for the growth in test [7], in test [8] and in test [9] were 6.33% (active), 52.2% and -33.5% (active), respectively.
With `CC/C=C\C[C@H](F)C/C=C1/C(=O)C=C[C@@H]1C/C=C\CCCC(=O)OC`, the growth in [1] is 25.7%; in test [2], -5.83% (active); in test [3], -13.6% (active); in test [4] it was 3.26% (active); in [5], -45.5% (active); in test [6], 26%. For the same compound, the growth in test [7] is 4.48% (active); in [8], -0.592% (active); in [9], 1.2% (active).
`CC/C(Cc1ccccc1)=C(/c1ccc(O)cc1)c1ccc(OCCN2CCCC2)cc1`: the growth was -18.6% (active) in test [1]; -10.1% (active) in [2]; -72.5% (active) in test [3]; -60.8% (active) in test [4]; -65% (active) in [5]; 9.94% (active) in [6]. Also, the growth is -63.1% (active) in [7], -65.8% (active) in [8] and -70.5% (active) in test [9].
As to `CCOC(=O)/C=C/C(=O)[C@H](CC(C)C)NC(=O)[C@H](Cc1ccccc1)NC(=O)OCc1ccccc1`, the growth was 68.3% in [1]; 5.9% (active) in test [2]; 103% in test [3]; 63.5% in [4]; 26.8% in test [5]; 84.8% in test [6]. Further, the growth in test [7] was 99.7%; in test [8], 70.7%; in [9], 65.6%.
As to `C/C(=C(/c1ccc(O)cc1)c1ccc(OCCN(C)C)cc1)c1ccccc1`, the growth in test [1] was 98.1%; in [2], 36.6%; in [3] it was 79.9%; in test [4] it was 85.2%; in test [5], 69.3%; in test [6], 83.3%. The growth in [7] was 98.1%; in test [8], 78.1%; in [9], 65.1%.
As to `COc1ccc(-c2cc(/C=C3\C(=O)Nc4ccc(Cl)cc43)[nH]n2)cc1`, the growth is 72.6% in test [1]; 24% in test [2]; 33.4% in test [3]; 73.9% in test [4]; 51% in test [5]; 66.3% in [6]. Moreover, the growth in test [7] was 47%; in test [8], 51.7%; in test [9] it was 44.7%.
Consider `O=C(O)c1ccc(=O)[nH]n1`, for which the growth in [1] is 135%; in [2] it was 102%; in test [3], 120%; in test [4], 103%; in test [5] it was 122%; in test [6], 125%. Also, the growth is 109% in test [7], 105% in [8] and 107% in test [9].
As to `CC1=C(NCCN2CCCC2)C(=O)c2c(OCc3cccc(Cl)c3)cccc2C1=O`, the growth in test [1] was 89.9%; in test [2], 30.8%; in test [3] it was 53%; in test [4] it was 62.8%; in test [5], 73.8%; in test [6], 72.8%. Besides, the growth is 56.9% in [7], -42.4% (active) in test [8] and -72.6% (active) in [9].
Take `COCCCNc1nc(NC(=O)c2ccc(F)cc2C)cc(-c2cccnc2)n1`: the growth in [1] was 110%; in test [2], 104%; in test [3], 107%; in [4], 81.1%; in test [5], 99.5%; in [6], 104%. Moreover, the values for the growth in [7], in test [8] and in test [9] were 104%, 84.1% and 103%, respectively.
As for `CCOC(=O)c1ccc2c(c1)nc(/C=C/c1ccc(Cl)cc1)n2-c1cc(C(C)(C)C)[nH]n1`, the growth was 74.1% in test [1]; 19.1% in [2]; 61.2% in [3]; 52.5% in [4]; 21.3% in test [5]; 54.6% in test [6]. For the same compound, the values for the growth in test [7], in test [8] and in test [9] were 56.2%, 67% and 83.4%, respectively.
`COc1ccc2nc3cc(Cl)ccc3c(N3CCN(c4nccc(Nc5ccccc5)n4)CC3)c2c1`: the growth in test [1] was 75.2%; in [2] it was 41.5%; in [3], 110%; in test [4], 70.2%; in test [5] it was 35%; in test [6] it was 61.3%. The values for the growth in test [7], in [8] and in [9] were 78.3%, 82.2% and 60.8%, respectively.
Consider `CNCCCn1c2c(c3ccc([N+](=O)[O-])cc3c1=O)C(=O)c1cc(OC)cnc1-2`, for which the growth is 0.657% (active) in [1]; -28.9% (active) in [2]; -69.2% (active) in [3]; -51.9% (active) in test [4]; -90.5% (active) in test [5]; 0.163% (active) in test [6]. The growth in [7] was -13.2% (active); in test [8] it was -23.1% (active); in test [9] it was -13.1% (active).
As to `COc1ccc2nc3cc(Cl)ccc3c(NCCNCC(O)CO)c2c1` (stereo unspecified), the growth in test [1] was 31.6%; in test [2] it was 10.8%; in [3] it was 28.7%; in test [4] it was 20%; in [5], 9.56% (active); in [6], 28.8%. The growth in test [7] was 45.6%; in test [8], 32.5%; in [9] it was 28%.
With `CC1=C(NCCN2CCCC2)C(=O)c2c(OCc3ccc(F)c(Cl)c3)cccc2C1=O`, the growth in test [1] is 84.3%; in test [2], 17%; in test [3] it was 44.3%; in test [4] it was 59.1%; in test [5], 71.8%; in test [6], 70.5%. Moreover, the growth in test [7] is 45.6%; in test [8], -63.9% (active); in test [9], -73.7% (active).
On to `Cc1cc(OCc2ccc(C(F)(F)F)cc2)c2c(c1)C(=O)C=C(NCCN1CCCC1)C2=O`, for which the growth was 76.2% in [1]; -8.28% (active) in [2]; -45.4% (active) in test [3]; 74.7% in test [4]; 53.6% in [5]; 69% in test [6]. Further, the values for the growth in test [7], in test [8] and in test [9] were 64.1%, -92.4% (active) and -84.9% (active), respectively.
